Where “and” joins values, the source holds several entries; their conditions need not be identical. Equal entries are not always repeated. Inconclusive results are not listed. Calls of active or inactive are those of the source. Calls follow the shape of the dose curve; as a rule, active = well fitted curve in the direction sought with a large enough effect; inconclusive = small, poorly fitted or top-dose-only effect, or another doubt; inactive = no such curve, though single readings can be large; an effect the other way counts as inactive or inconclusive.
Tests used:
[1] = system: CRL-7250; assay: Cytotoxic Profiling of Annotated Libraries Using Quantitative High-Throughput Screening (AID 1296008); conditions: Five cell lines viability, CellTiter-Glo ATP luminescence, 48-72 h; max response: hits give low values; also: nearly all actives have a fitted effect of over 60% in size; as to max response: % is scaled to controls: 0 for no effect and ±100 for the full control effect
How it was run: (§1)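 Compounds were pin-transferred onto cells and incubated 48 or 72 hr at 37 degree Celsius, 95% humidity. CellTiter-Glo was added, plates sat 10 min at room temperature, then ATP-coupled luminescence was imaged as the viability read-out.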

[2] = system: HEK293; assay: as above; conditions: Five cell lines viability, CellTiter-Glo ATP luminescence, 48-72 h; max response: hits give low values
How it was run: as §1

[3] = system: HaCat; assay: as above; conditions: Five cell lines viability, CellTiter-Glo ATP luminescence, 48-72 h; max response: hits give low values
How it was run: as §1

[4] = system: KB-3-1; assay: as above; conditions: Five cell lines viability, CellTiter-Glo ATP luminescence, 48-72 h; max response: hits give low values
How it was run: as §1

[5] = system: NIH3T3; assay: as above; conditions: Five cell lines viability, CellTiter-Glo ATP luminescence, 48-72 h; max response: hits give low values
How it was run: as §1

[6] = system: HACAT; assay: qHTS assay to identify novel small-molecules to repurpose for Merkel cell carcinoma treatment (AID 1296009); conditions: MCC and control cell lines, CellTiter-Glo viability, 72 h; at 44.8 µM (top of the series) unless noted; also: nearly all actives have a fitted effect of over 60% in size; as to activity change, negative = cytotoxicity: % is scaled to controls: 0 for no effect and ±100 for the full control effect
How it was run: (§2)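 qHTS format: cells treated with library compounds in DMSO across 8 (NPC) or 11 (MIPE) concentrations. Readout after 72 hr at 37 degree celsius was CellTiter-Glo luminescence.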

[7] = system: HEK293T; assay: as above; conditions: MCC and control cell lines, CellTiter-Glo viability, 72 h; at 44.8 µM (top of the series)
How it was run: as §2

[8] = system: MCC-13; assay: as above; conditions: MCC and control cell lines, CellTiter-Glo viability, 72 h; series mostly up to 46 µM
How it was run: as §2

[9] = system: MCC-26; assay: as above; conditions: MCC and control cell lines, CellTiter-Glo viability, 72 h; series mostly up to 46 µM
How it was run: as §2

[10] = system: NIH3T3; assay: as above; conditions: MCC and control cell lines, CellTiter-Glo viability, 72 h; at 44.8 µM (top of the series) unless noted
How it was run: as §2

[11] = system: UISO; assay: as above; conditions: MCC and control cell lines, CellTiter-Glo viability, 72 h; series mostly up to 46 µM
How it was run: as §2

[12] = system: SC27B; assay: qHTS profiling for inhibitors of Plasmodium falciparum proliferation (AID 504749); also: nearly all actives have a fitted effect of over 60% in size; also: potency is read from the fitted curve at half-maximal effect; conditions: P. falciparum in erythrocytes, SYBR Green DNA, 72 h; series mostly up to 28.7 µM
How it was run: (§3)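 Parasite proliferation within erythrocytes, 72 h exposure. Endpoint: SYBR Green I fluorescence after overnight lysis at room temperature. Controls: 0.29 uM artemisinin, DMSO.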

[13] = system: TAB109; assay: as above; conditions: P. falciparum in erythrocytes, SYBR Green DNA, 72 h; series mostly up to 28.7 µM
How it was run: as §3

[14] = system: TAB113; assay: as above; conditions: P. falciparum in erythrocytes, SYBR Green DNA, 72 h; series mostly up to 28.7 µM
How it was run: as §3

[15] = system: TAB165; assay: as above; conditions: P. falciparum in erythrocytes, SYBR Green DNA, 72 h; series mostly up to 28.7 µM
How it was run: as §3

[16] = system: W2; assay: as above; conditions: P. falciparum in erythrocytes, SYBR Green DNA, 72 h; series mostly up to 28.7 µM
How it was run: as §3

[17] = system: MKL-1; assay: qHTS assay to identify novel small-molecules to repurpose for Merkel cell carcinoma treatment (AID 1296009); conditions: MCC and control cell lines, CellTiter-Glo viability, 72 h; series mostly up to 46 µM; also: nearly all actives have a fitted effect of over 60% in size; as to activity change, negative = cytotoxicity: % is scaled to controls: 0 for no effect and ±100 for the full control effect
How it was run: as §2

[18] = system: MKL-2; assay: as above; conditions: MCC and control cell lines, CellTiter-Glo viability, 72 h; series mostly up to 46 µM
How it was run: as §2

[19] = system: WaGa; assay: as above; conditions: MCC and control cell lines, CellTiter-Glo viability, 72 h; series mostly up to 46 µM
How it was run: as §2

[20] = system: C33A; assay: Primary qHTS to identify gynecologic anti-cancer compounds using libraries of approved drugs and bioactive compounds (AID 1345084); conditions: Gynecologic cancer cell panel viability, ATPlite luminescence, 48 h; series mostly up to 57.5 µM; also: % is scaled to controls: 0 for no effect and ±100 for the full control effect; nearly all actives have a fitted effect of over 55% in size
How it was run: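 Five-point cytotoxicity, 48 h drug exposure at 37 C, 5% CO2, on cells seeded 16 h beforehand. ATP content read by ATPlite luminescence.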

O=C(Nc1nc2ccccc2n1CCN1CCOCC1)c1cccc([N+](=O)[O-])c1
inactive: outcome [1] | outcome [2] | outcome [3] | max response [4] 4.26% | outcome [5] | outcome [6] | outcome [7] | Potency [8] | Potency [9] | outcome [10] | Potency [11]

OC(CN1CCC(Cc2ccc(F)cc2)CC1)c1ccc(Cl)cc1 (centres undefined)
inactive: max response [1] 0.243% and -6.71% | max response [2] -10.6% and 0.0097% | max response [3] 0.0814% | outcome [3] | max response [4] -3.87% and 8.37% | max response [5] 0.966% and 1.02% | outcome [6] | Potency [8] | Potency [9] | Potency [17] | Potency [18] | Potency [11] | Potency [19] | Potency [20]
active: Potency [12] 1.58 µM | Potency [13] 1.78 µM | Potency [14] 1.41 µM | Potency [15] 1.26 µM | Potency [16] 379 nM

O=C(O)CCc1ccc(NCc2cccc(Oc3ccccc3)c2)cc1
inactive: max response [1] 4.81% | outcome [2] | max response [3] -7.54% | outcome [3] | max response [4] -3.52% and 6.14% | outcome [5] | outcome [6] | outcome [7] | Potency [9] | activity change, negative = cytotoxicity [17] -1.7% [at 0.00266 µM] | Potency [20]

CN(C(=O)c1ccc(F)cc1C(F)(F)F)C1CCN(c2nnc(-c3ccnn3C)c3ccccc23)CC1
inactive: max response [1] -27.2% and -23.7% | max response [2] -60.8% | max response [3] -6.53% | outcome [3] | max response [4] -19.8% | max response [5] -30.1% and 3.56% | outcome [6] | Potency [8] | Potency [9] | Potency [17] | Potency [18] | Potency [11] | Potency [19] | Potency [20]

CCN(CC)CCCC(C)Nc1nc(C)cc(Nc2ccc3nc(C)cc(N)c3c2)n1 (centres undefined)
inactive: max response [1] -4.56% | max response [2] -11.7% | outcome [3] | outcome [4] | outcome [5] | outcome [6] | Potency [8] | Potency [9] | Potency [17] | Potency [18] | outcome [10] | Potency [11] | Potency [19]

O=C1CCc2cc(OCCCCc3nnnn3C3CCCCC3)ccc2N1
inactive: Potency [13] | Potency [16] | max response [1] -14.2% and -108% | max response [2] -7.13% | outcome [3] | max response [4] -0.483% and -0.724% | outcome [5] | outcome [6] | Potency [8] | Potency [9] | Potency [17] | Potency [18] | outcome [10] | Potency [11] | Potency [19] | Potency [20]

Reference: PubChem BioAssay (NCATS)
